# Measured values reported in PubChem BioAssay AID1851 (National Center for Advancing Translational Sciences (NCATS), 2009).
# Values joined by “and” are separate entries in the source; they are usually repeats but may differ in a detail not shown here. Equal values may be shown once. About 2,600 (16%) of roughly 16,000 compounds were called active. About 20% were inconclusive and are not listed. Calls follow the shape of the dose curve; as a rule, active = well fitted curve in the direction sought with a large enough effect; inconclusive = small, poorly fitted or top-dose-only effect, or effect the other way; inactive = no such curve, though single readings can be large or run the other way. A selection follows. A structure can be active in one record and inactive in another.
# Target: Cytochrome P450 2D6 (Homo sapiens) (UniProt P10635)
# Experiment: Cytochrome panel assay with activity outcomes
# Settings: recombinant CYP, pro-luciferin dealkylation, luminescence, p450-cyp2d6; series mostly up to 57.1 µM; activity, negative = inhibition: at the top concentration
# % is scaled to controls: 0 for no effect and ±100 for the full control effect.
# Cytochrome P450 2D6 (Homo sapiens), sequence (P10635 whole entry, looked up): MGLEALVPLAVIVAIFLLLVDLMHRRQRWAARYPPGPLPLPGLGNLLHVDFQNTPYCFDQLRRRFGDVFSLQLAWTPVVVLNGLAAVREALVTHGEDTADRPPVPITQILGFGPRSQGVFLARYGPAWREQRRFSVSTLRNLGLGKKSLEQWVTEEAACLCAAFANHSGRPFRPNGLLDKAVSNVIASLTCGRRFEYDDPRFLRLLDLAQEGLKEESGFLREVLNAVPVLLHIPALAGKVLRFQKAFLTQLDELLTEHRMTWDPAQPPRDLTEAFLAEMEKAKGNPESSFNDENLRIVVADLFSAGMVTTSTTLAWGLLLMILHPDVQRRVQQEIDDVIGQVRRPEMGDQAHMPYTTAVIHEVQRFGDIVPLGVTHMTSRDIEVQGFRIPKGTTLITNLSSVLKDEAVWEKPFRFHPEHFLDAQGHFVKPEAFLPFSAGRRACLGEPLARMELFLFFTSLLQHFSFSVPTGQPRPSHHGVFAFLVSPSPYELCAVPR
SMILES,"activity, negative = inhibition",AC50
O=C(NCCOC(=O)c1ccc(C(=O)OCCNC(=O)c2cccnc2)s1)c1cccnc1,-19.5% (inactive),
Cc1cc(NC(=O)C2CCCC2)n(-c2nc3ccccc3[nH]2)n1,-10.9% (inactive),
CC(=O)c1ccc(OC(=O)C2c3ccccc3Oc3ccccc32)cc1,6.3% (inactive),
COc1ccc(C(=O)Nc2cc(Cl)ccc2OC(=O)c2ccc(OC)cc2)cc1,-21.4% (inactive),
O=C(CSCc1cccc(Br)c1)N/N=C/c1ccc2c(c1)OCO2,,2 µM (active)
CCOC(=O)c1[nH]c2cc3c(cc2c1NC(=O)CN1CCc2ccccc2C1)OCO3,,3.55 µM (active)
O=C(NCCCN1CCN(c2cccc(Cl)c2)CC1)C1CCC(=O)N1Cc1ccccc1Cl (configuration not stated),,5.01 µM (active)
Cc1ccc2nc(C3CCCN(C(=S)Nc4ccccc4C)C3)[nH]c2c1 (configuration not stated),,2 µM (active)
COCCn1c(=O)c(C)nc2cnc(Oc3cccc(Cl)c3)nc21,5.44% (inactive),
COc1ccc(-n2c(=O)c(-c3ccc(F)cc3)nc3cnc(OC)nc32)cc1,2.35% (inactive),
O=S(=O)(N/N=C/c1ccc2c(c1)OCCO2)c1ccc(Cl)cc1,-9.99% (inactive),
Cn1cnc([N+](=O)[O-])c1Sc1nc(N)nc2c1ncn2[C@H]1C[C@H](O)[C@@H](CO)O1,4.56% [at 11.4 µM] (inactive),
COc1cc(O)c2c(O)c3c(c4c2c1[C@@]1(C4)C(C)=CCCC1(C)C)[C@H](O)[C@@]1(O)CC(=O)C(C(N)=O)=C(O)[C@]1(O)C3=O,-15.8% [at 11.4 µM] (inactive),
CCS(=O)(=O)N1CCC(C(=O)NCCCN2CCCC2)CC1,-1.23% (inactive),
CN(C)c1ncc2ncc(=O)n(CCC#N)c2n1,3.67% (inactive),
CO[C@H]1COC(=O)C/C=C\[C@@H](C)[C@H](OC)COC(=O)CCC[C@@H]1C,17.9% [at 11.4 µM] (inactive),
Nc1nnnn1/N=C\c1ccc(Cl)c([N+](=O)[O-])c1,17% (inactive),
NC(=O)CNC(=O)[C@@H]1CC2(CC(c3ccccc3)=NO2)CN1C(=O)c1ccc(Br)cc1 (some centres not stated),-20% (inactive),
CN(C)CC[C@H](c1ccc(Cl)cc1)c1ccccn1,,31.6 µM (active)
COc1ccc(-n2c(=O)c(C)nc3cnc(Nc4ccccc4)nc32)cc1,3.53% (inactive),
COc1ccc(CCn2c(C)cc(C(=O)CSc3nc(N)cc(=O)[nH]3)c2C)cc1,-25.3% (inactive),
CC(=O)N1CCN(C(=O)CC2OC(=O)c3ccccc32)CC1 (configuration not stated),-24.1% (inactive),

SMILES,"activity, negative = inhibition",AC50
O=C(CC(=O)N/N=C\c1c(Cl)cccc1Cl)NCc1ccccc1,-29.6% (inactive),
CCNc1ncc2nc(-c3cn(C)c4ccccc34)c(=O)n(Cc3ccc(F)cc3)c2n1,-8.85% (inactive),
COc1ccc(CCNC(=O)C2CCN(S(=O)(=O)c3cccc4nsnc34)CC2)cc1OC,-16.1% (inactive),
Clc1ccc2[nH]cc(-c3nnnn3-c3ccccc3)c2c1,,28.2 µM (active)
COc1ccc(CCC(C)NC2C3CC4CC(C3)CC2C4)cc1 (configuration not stated),,3.55 µM (active)
O=C(c1csnn1)N1CCC2(CCCN(Cc3ccccc3)C2)CC1,,1.26 µM (active)
COC(=O)c1[nH]c2ccc(Br)cc2c1NC(=O)CN1CCN(C2CCCCC2)CC1,,1 µM (active)
COc1ccc(N(CC(=O)NN=C2CCCC2)S(=O)(=O)c2ccccc2)cc1,-23.6% (inactive),
C/C(=N\NC(=S)Nc1ccc(F)cc1)C1CC1,-27% (inactive),
CN1CCN(c2ncc3nc(CCc4ccccc4)c(=O)n(C)c3n2)CC1,-8.43% (inactive),
COc1cc2c(cc1OC)-c1cc(NCc3ccccn3)nc(=O)n1CC2,-23.8% (inactive),
CN(C)c1ccc(NC(=O)c2cccc(N3C(=O)C4C5C=CC(C5)C4C3=O)c2)cc1 (configuration not stated),-1.14% (inactive),
NC(=O)C[C@H](N)C(N)=O,-0.87% [at 11.4 µM] (inactive),
COc1ccc(-c2nc3cnc(N4CCOCC4)nc3n(CCc3ccccc3)c2=O)cc1,-0.0486% (inactive),
c1ccc(-c2nc3ccccn3c2NCc2ccc3c(c2)OCO3)cc1,,3.98 µM (active)
CS(=O)(=O)N1CCC2(CCCN(c3ncccn3)C2)CC1,,15.8 µM (active)
OC[C@@H]1O[C@@H](n2cnc3c(NC4CCCC4)ncnc32)[C@H](O)[C@H]1O,-1.52% (inactive),
COC(=O)c1ccc(NC(=O)c2ccccc2)o1,12.2% (inactive),
CO[C@H]1COC(=O)C/C=C\[C@@H](C)COC(=O)[C@H]2CCCN2C(=O)C/C=C\[C@H]1C,-1.87% [at 11.4 µM] (inactive),
Cc1cccc(NC(=O)Cn2c(=O)oc3ccccc32)c1,,3.16 µM (active)
COc1cccc(-c2csc(N3CCN(C(=S)Nc4ccccc4)CC3)n2)c1,-11.1% (inactive),
N#Cc1cccc(NC(=O)N2CCC3(CC2)CCN(C(=O)c2cccc(F)c2)CC3)c1,-13.4% (inactive),

SMILES,"activity, negative = inhibition",AC50
N#CCCn1c(=O)cnc2cnc(N3CCNCC3)nc21,1.14% (inactive),
O=c1c(-c2cc(F)cc(F)c2)nc2cnc(Oc3ccccc3)nc2n1C1CC1,-1.3% (inactive),
Cc1ccc(C2C(=O)N(C3CCCC3)CC(=O)N2CC2COc3ccccc3O2)cc1 (configuration not stated),-17.2% (inactive),
COc1ccc(C(=O)NC(C)c2cc(OC)c(OC)cc2Br)cc1 (configuration not stated),-12.9% (inactive),
COc1ccc(C(C(=O)NC2CCCC2)N(Cc2ccc(F)cc2)C(=O)c2ccn[nH]2)cc1OC (configuration not stated),-3.02% (inactive),
CC(=O)N1CCC2(CC1)CCN(c1ccc(-c3ccccc3)cc1)CC2,-6.74% (inactive),
COC(=O)[C@@]1(Cc2ccc(OC)cc2)[C@@H]2C(=CC(=O)[C@H]2CC(=O)C(=O)N(C)C)CN1C(=O)c1ccccc1,-6.49% (inactive),
Cc1nc2c3cnn(-c4ccc(C)c(C)c4)c3ncn2n1,-12.9% (inactive),
Cc1ccc(OC[C@H](O)[C@H](C)NC(C)C)c2c1CCC2,,15.8 µM (active) and inactive
CCN(CC)C(=O)c1cc2cc([N+](=O)[O-])ccc2s1,-21.9% (inactive),
c1cncc(CNc2nc(-c3ccoc3)nc3ccccc23)c1,,5.01 µM (active)
Cn1cc(C(=O)OCC2CCN(CCNS(C)(=O)=O)CC2)c2ccccc21,-4.93% (inactive),
CSc1nnnc2ccccc12,0.441% [at 11.4 µM] (inactive),
O=c1[nH]c2cc([N+](=O)[O-])c([N+](=O)[O-])cc2[nH]c1=O,-3.93% (inactive),
O=C(NCc1ccccc1)c1ccc2c(c1)C(=O)N(CC1CCCO1)C2=O (configuration not stated),-2.23% (inactive),
Cc1ccc(OCC(=O)NC2=NCCS2)cc1,-3.18% (inactive),
CC(C)(C)COS(=O)OCC(C)(C)C,-1.05% [at 11.4 µM] (inactive),
O=C(O)c1cc(-c2ccc(-c3ccccc3)cc2)nc2cc3ccccc3cc12,-10.7% [at 11.4 µM] (inactive),
CC(C)CN1CCC2(CC1)CCN(C(=O)c1ccncc1)CC2,,3.98 µM (active)
CO[C@@H]1COC(=O)C/C=C\[C@H](C)COC(=O)[C@H](Cc2ccccc2)NC(=O)C/C=C\[C@H]1C,9.42% [at 11.4 µM] (inactive),
CCOC(=O)CSc1nnc(Cc2cc(=O)[nH]c(=O)[nH]2)n1-c1cccc(OC)c1,0.419% (inactive),
COc1c(O)cc2c(c1O)[C@@H]1O[C@@H](CO)[C@@H](O)[C@@H](O)[C@@H]1OC2=O,-2.8% [at 25.6 µM] (inactive),

SMILES,"activity, negative = inhibition",AC50
CCn1c(CC(=O)Nc2ccc(C)cc2)nnc1SCC(=O)NCCc1ccccc1,-19% (inactive),
CC(=O)C1=C(O)C=C(c2ccco2)CC1c1ccco1 (configuration not stated),-12.8% (inactive),
O=C(CSc1c[nH]c2ccccc12)N1CCOCC1,-28.8% (inactive),
Cc1[nH]n(-c2ccccc2)c(=O)c1CCOC(=O)c1cccc(C(F)(F)F)c1,-23.9% (inactive),
COc1ccc(CC(=O)NC(=S)Nc2ccc(S(=O)(=O)NC(C)(C)C)cc2)cc1,17.1% (inactive),
CN(Cc1cc(Cl)cc(Cl)c1O)Cc1c(O)ccc2ccccc12,,1.26 µM (active)
O=C1C2ON(c3ccccc3)C(c3ccncc3)C2C(=O)N1c1ccccc1 (configuration not stated),,inactive
Cc1cc(C)c(S(C)(=O)=O)c(Oc2ccc(C(C)(C)C)cc2)n1,-9.68% (inactive),
CCCCCc1nc2c(C#N)c(-c3ccc(Cl)cc3)ccn2n1,-15.8% (inactive),
N#C/C(=C/N1CCOCC1)c1ccccc1,-8.97% (inactive),
Cc1ccc(NC(=O)CCC(=O)NNC(=O)c2ccco2)cc1C,-9.64% (inactive),
NC(=O)C1=CN([C@@H]2O[C@@H](COP(=O)(O)OP(=O)(O)OC[C@@H]3O[C@H](n4cnc5c(N)ncnc54)[C@@H](OP(=O)(O)O)[C@@H]3O)[C@H](O)[C@@H]2O)C=CC1,5.16% (inactive),
CCOC(=O)N1CCN(S(=O)(=O)Cc2ccccc2)CC1,-6.68% (inactive),
Oc1c([C@H](Nc2ccccn2)c2ccccc2)ccc2cccnc12,,0.316 µM (active)
O=C(O)CC[C@]1(C(=O)O)CCC(=O)c2ccccc21,10.4% [at 11.4 µM] (inactive),
CN1C(C(=O)Nc2ccccn2)=C(O)c2ccccc2S1(=O)=O,,inactive and 25.1 µM (active)
O=C(c1cnccn1)N1CCC2(CC1)CCN(C(c1ccccc1)c1ccccc1)CC2,,3.98 µM (active)
O=S(=O)(/N=C(/Nc1ccc(F)cc1F)c1ccc(Cl)cc1)c1ccccc1,11.4% (inactive),
COc1ccc(/C=N/NC(=O)c2cccc([N+](=O)[O-])c2)cc1OS(=O)(=O)c1ccc(C)cc1,-3.23% (inactive),
Cc1noc(C)c1C(=O)N1CCC2(CC1)CN(c1ncccn1)C2,4.38% (inactive),
CCc1cc2c(=O)[nH]cnc2s1,12.4% (inactive),
CC(=O)N1CCC[C@@]2(CCN(c3ccccc3)C2)C1,-6.82% (inactive),

SMILES,"activity, negative = inhibition",AC50
COc1ccc2[nH]cc(CCNc3ncncc3-c3ccccc3C)c2c1,,1.26 µM (active)
COc1ncc2nc(-c3ccc(F)cc3)c(=O)n(C)c2n1,-2.72% (inactive),
CO[C@H]1COC(=O)C/C=C\[C@H](C)COC(=O)[C@@H](OCc2ccccc2)/C=C\[C@@H]1C,-13.9% [at 11.4 µM] (inactive),
COc1cc(-c2ccc(=O)[nH]n2)ccc1OC(F)F,4.03% (inactive),
O=C(NCc1ccc(F)cc1)C1CCN(S(=O)(=O)N2CCCCC2)CC1,-7.67% (inactive),
COc1ccc2c(c1)c(CC(=O)O)c(C)n2C(=O)c1ccc(Cl)cc1,9.28% (inactive),
O=C(Oc1ccc(C(=S)N2CCOCC2)cc1Br)c1cc(Cl)ccc1Cl,-5.56% (inactive),
CN(C)c1ncc2nc(-c3ccccc3)c(=O)n(Cc3ccc(F)cc3)c2n1,-8.66% (inactive),
Cc1ccc(Oc2nn[nH]n2)cc1,16.1% (inactive),
COc1ccc(-c2nc(CSCC(=O)NCC3CCCO3)c(C)o2)cc1OC (configuration not stated),-17.1% (inactive),
COc1ccc(N2CCN(Cc3nc4c(c(=O)[nH]c(=O)n4C)n3CCCc3ccccc3)CC2)cc1,-9.2% (inactive),
Fc1ccc(SCCc2ccncc2)cc1,,5.01 µM (active)
O=C(Nc1cccc(Cl)c1)Nn1cnnc1,8.42% [at 11.4 µM] (inactive),
COCCn1c(=O)c(-c2cn(C)c3ccccc23)nc2cnc(Oc3ccccc3)nc21,8.26% (inactive),
COc1ccc(N2CCN(C(=S)Nc3cccc(C)c3)CC2)cc1,7.47% (inactive),
COc1ccc(C(=O)Nc2ccc(C(=O)OCC(=O)c3ccccc3)cc2)cc1,-25.3% (inactive),
N#C/C(=C\c1ccc(O)c(O)c1)C(=O)OCCc1cccs1,,12.6 µM (active)
Cc1nc(Sc2ccccc2)c(C#N)cc1-c1ccccc1,-7.18% (inactive),
COCCNC(=O)c1onc(CSc2ccccc2F)c1C(=O)O,-3.48% (inactive),
